Data: PubChem BioAssay AID1159580 (chemical genetic matrix, 2015)
“And” between values parts separate entries of the source, which are not always exact repeats. Equal values may be shown once. Out of some 5,500 compounds screened, about 2,000 (36%) were called active. Not shown: some 18% with an inconclusive outcome. No stated cut-off is given here; in the data, active means normalized growth mostly below about 0.91 (no sharp cut-off); inconclusive means no clear call, values can overlap the other calls; inactive means mostly above about 0.92. The list shows a part of the results.

Test: chemical genetic growth profiling, strain panel (AID 1159580);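 further: tested at 20 µM; growth read once vehicle control cultures reached saturation at 30 °C; 1 = growth at the plate median or of vehicle wells; lower values mean less growth of the strain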
Details: S. cerevisiae deletion strains, growth OD
[1] = locus YAL013W, strain DEP1, active compounds read low
[2] = locus YMR307W, strain GAS1, active compounds read low
[3] = locus YNL322C, strain KRE1, active compounds read low

Measured: normalized growth

NC(N)=N[C@@H](CCC(=O)O)C(=O)O
inactive: [1] 1.03 | locus YAL040C, strain CLN3, active compounds read low 1.09 | locus YCL061C, strain MRC1 (second series), active compounds read low 1.01 | locus YDR363W, strain ESC2, active compounds read low 1.02 | locus YER002W, strain NOP16, active compounds read low 1 | [2] 1.01 | locus YNL128W, strain TEP1, active compounds read low 1 | locus YNL153C, strain GIM3, active compounds read low 1.02 | locus YNL175C, strain NOP13, active compounds read low 1.01 | locus YNL197C, strain WHI3, active compounds read low 1.02 | locus YNL224C, strain SQS1, active compounds read low 1 | [3] 1.02 | locus YOR083W, strain WHI5 (second series), active compounds read low 1.04

C[N+]1(C)C2CC[C@H]1CC(OC(=O)C(O)c1ccccc1)C2 (stereo partly drawn)
inactive: [1] 0.996 | locus YAL021C, strain ccr4, active compounds read low 1.02 | locus YAL026C, strain drs2, active compounds read low 1 | locus YAL030W, strain snc1, active compounds read low 0.999 | locus YBL061C, strain skt5, active compounds read low 1 | locus YBR009C, strain hhf1, active compounds read low 0.996 | locus YBR021W, strain FUR4, active compounds read low 0.985 | locus YBR023C, strain chs3, active compounds read low 0.992 | locus YBR171W, strain sec66, active compounds read low 1 | locus YBR229C, strain ROT2, active compounds read low 0.996 | locus YBR231C, strain swc5, active compounds read low 1 | locus YBR279W, strain paf1, active compounds read low 1.01 | locus YCL011C, strain gbp2, active compounds read low 0.984 | locus YCL016C, strain dcc1, active compounds read low 0.971 | locus YCL029C, strain bik1, active compounds read low 0.995 | locus YCL061C, strain MRC1, active compounds read low 0.998 | locus YCL069W, strain vba3, active compounds read low 0.996 | locus YCR088W, strain abp1, active compounds read low 0.993 | locus YDL005C, strain med2, active compounds read low 0.991 | locus YDL035C, strain GPR1, active compounds read low 0.993 | locus YDL040C, strain nat1, active compounds read low 0.997 | locus YDL074C, strain BRE1, active compounds read low 1.01 | locus YDL101C, strain DUN1, active compounds read low 0.996 | locus YDL134C, strain PPH21, active compounds read low 1.01 | locus YDL185W, strain tfp1, active compounds read low 1.01 | locus YDL192W, strain arf1, active compounds read low 1.02 | locus YDR001C, strain nth1, active compounds read low 0.993 | locus YDR069C, strain doa4, active compounds read low 1.02 | locus YDR101C, strain arx1, active compounds read low 0.976 | locus YDR137W, strain rgp1, active compounds read low 0.992 | locus YDR159W, strain sac3, active compounds read low 1.03 | locus YDR162C, strain NBP2, active compounds read low 0.997 | locus YDR195W, strain ref2 1.01 | locus YDR297W, strain sur2, active compounds read low 1 | locus YDR318W, strain mcm21, active compounds read low 1.02 | locus YDR334W, strain swr1, active compounds read low 1 | locus YDR335W, strain msn5, active compounds read low 1 | locus YDR388W, active compounds read low 1.01 | locus YDR392W, strain spt3, active compounds read low 0.94 | locus YDR502C, strain sam2, active compounds read low 1.02 | locus YEL003W, strain gim4, active compounds read low 1.01 | locus YEL037C, strain rad23, active compounds read low 1 | locus YEL061C, strain CIN8 (second series), active compounds read low 1 | locus YEL061C, strain CIN8, active compounds read low 0.995 | locus YER015W, strain faa2, active compounds read low 1 | locus YER016W, strain bim1, active compounds read low 1.01 | locus YER110C, active compounds read low 1.02 | locus YER111C, strain swi4, active compounds read low 0.997 | locus YER155C, strain BEM2 (second series), active compounds read low 1 | locus YER155C, strain BEM2, active compounds read low 0.988 | locus YER167W, strain BCK2, active compounds read low 0.977 | locus YFR010W, strain ubp6, active compounds read low 1 | locus YGL078C, strain dbp3, active compounds read low 1.03 | locus YGL086W, strain mad1, active compounds read low 1 | locus YGL167C, strain pmr1, active compounds read low 1.01 | locus YGL173C, strain kem1, active compounds read low 1.01 | locus YGL227W, strain vid30, active compounds read low 0.988 | locus YGL240W, strain doc1, active compounds read low 1.01 | locus YGL248W, strain PDE1, active compounds read low 0.999 | locus YGL253W, strain hxk2, active compounds read low 1 | locus YGR135W, strain pre9, active compounds read low 1.04 | locus YGR229C, strain SMI1, active compounds read low 0.976 | locus YGR252W, strain gcn5, active compounds read low 1.03 | locus YHR013C, strain ard1, active compounds read low 0.999 | locus YHR027C, strain rpn1, active compounds read low 1.01 | locus YHR030C, strain SLT2, active compounds read low 0.978 and 0.976 | locus YHR079C, strain IRE1 (second series), active compounds read low 1.01 | locus YHR079C, strain IRE1, active compounds read low 0.967 | locus YHR094C, strain hxt1, active compounds read low 1.01 | locus YHR129C, strain ARP1, active compounds read low 1.01 | locus YHR142W, strain chs7, active compounds read low 0.973 | locus YHR200W, strain rpn10, active compounds read low 1.02 | locus YIL066C, strain RNR3, active compounds read low 0.999 | locus YIL073C, strain SPO22, active compounds read low 1.05 | locus YIL125W, strain kgd1, active compounds read low 0.995 | locus YIR030C, strain dcg1, active compounds read low 1.01 | locus YJL092W, strain hpr5, active compounds read low 0.995 | locus YJL095W, strain BCK1 (second series), active compounds read low 0.999 | locus YJL095W, strain BCK1, active compounds read low 1.01 and 0.993 | locus YJL115W, strain asf1, active compounds read low 0.987 | locus YJL129C, strain trk1, active compounds read low 1.01 | locus YJL134W, strain LCB3, active compounds read low 0.989 | locus YJL154C, strain vps35, active compounds read low 0.993 | locus YJL164C, strain tpk1, active compounds read low 1 | locus YJL166W, strain qcr8, active compounds read low 0.999 | locus YJL168C, strain set2, active compounds read low 1.01 | locus YJL187C, strain SWE1 (second series), active compounds read low 1 | locus YJL187C, strain SWE1, active compounds read low 1 | locus YJR043C, strain POL32, active compounds read low 1 | locus YJR066W, strain TOR1, active compounds read low 0.928 | locus YKL009W, strain mrt4, active compounds read low 1.01 | locus YKL068W, active compounds read low 1 | locus YKL085W, strain MDH1 (second series), active compounds read low 1 | locus YKL085W, strain MDH1, active compounds read low 1 | locus YKL160W, strain elf1, active compounds read low 1 | locus YKL190W, strain CNB1, active compounds read low 0.985 | locus YKR001C, strain vps1, active compounds read low 0.996 | locus YKR026C, strain gcn3, active compounds read low 0.999 | locus YKR091W, strain srl3, active compounds read low 0.997 | locus YLL001W, strain dnm1, active compounds read low 0.98 | locus YLL026W, active compounds read low 0.999 | locus YLL041C, strain sdh2, active compounds read low 1 | locus YLR027C, strain aat2, active compounds read low 1 | locus YLR039C, strain RIC1, active compounds read low 0.967 | locus YLR058C, strain SHM2, active compounds read low 1.01 | locus YLR102C, strain apc9, active compounds read low 1.02 | locus YLR113W, strain HOG1, active compounds read low 1 | locus YLR221C, strain rsa3, active compounds read low 0.955 | locus YLR258W, strain gsy2, active compounds read low 0.983 | locus YLR262C, strain YPT6 (second series), active compounds read low 1 | locus YLR262C, strain YPT6, active compounds read low 0.977 | locus YLR268W, strain sec22, active compounds read low 1.03 | locus YLR320W, strain mms22, active compounds read low 0.978 | locus YLR330W, strain CHS5, active compounds read low 1 | locus YLR342W, strain FKS1 (second series), active compounds read low 1 | locus YLR342W, strain FKS1, active compounds read low 1 | locus YLR357W, strain rsc2, active compounds read low 1.01 | locus YLR370C, strain arc18, active compounds read low 0.993 | locus YLR371W, strain rom2, active compounds read low 1 | locus YLR384C, strain iki3, active compounds read low 0.994 | locus YLR418C, strain cdc73, active compounds read low 1.05 | locus YML016C, strain PPZ1, active compounds read low 1.01 | locus YML032C, strain rad52, active compounds read low 0.999 | locus YML120C, strain ndi1, active compounds read low 0.964 | locus YML124C, strain tub3, active compounds read low 1.01 | locus YMR058W, strain fet3, active compounds read low 1.01 | locus YMR078C, strain ctf18, active compounds read low 1.03 | locus YMR125W, strain sto1, active compounds read low 0.996 | locus YMR129W, active compounds read low 0.999 | locus YMR205C, strain PFK2, active compounds read low 0.992 | locus YMR223W, strain ubp8, active compounds read low 1.02 | locus YMR231W, strain pep5, active compounds read low 1 | [2] 0.983 | locus YNL067W, strain RPL9B, active compounds read low 0.995 | locus YNL071W, strain lat1, active compounds read low 1 | locus YNL183C, strain NPR1, active compounds read low 0.956 | locus YNL209W, strain ssb2, active compounds read low 1 | locus YNL233W, strain BNI4, active compounds read low 1 | locus YNL248C, strain rpa49, active compounds read low 1 | locus YNL250W, strain rad50, active compounds read low 1.02 | locus YNL271C, strain bni1, active compounds read low 1.02 | locus YNL298W, strain CLA4, active compounds read low 1.03 | locus YNL307C, strain MCK1, active compounds read low 1.02 | locus YNL322C, strain KRE1 (second series), active compounds read low 0.991 | [3] 0.998 | locus YNR049C, strain mso1, active compounds read low 1.01 | locus YNR052C, strain pop2, active compounds read low 1.02 | locus YOL012C, strain htz1 1.26 | locus YOL147C, strain pex11, active compounds read low 1.02 | locus YOR001W, strain rrp6, active compounds read low 1.03 | locus YOR061W, strain CKA2, active compounds read low 1.01 | locus YOR069W, strain VPS5, active compounds read low 0.987 | locus YOR070C, strain gyp1, active compounds read low 0.999 | locus YOR080W, strain dia2, active compounds read low 0.994 | locus YOR083W, strain WHI5, active compounds read low 1 | locus YOR106W, strain vam3, active compounds read low 1 | locus YOR136W, strain idh2, active compounds read low 1.02 | locus YOR144C, strain elg1, active compounds read low 1.01 | locus YOR184W, strain ser1, active compounds read low 1.03 | locus YOR231W, strain MKK1, active compounds read low 0.983 | locus YOR265W, strain rbl2, active compounds read low 0.996 | locus YOR270C, strain vph1, active compounds read low 1.01 | locus YOR290C, strain snf2, active compounds read low 0.966 | locus YOR316C, strain cot1, active compounds read low 1.02 | locus YPL051W, strain arl3, active compounds read low 1.01 | locus YPL055C, strain LGE1, active compounds read low 0.985 | locus YPL078C, strain atp4, active compounds read low 1 | locus YPL106C, strain sse1, active compounds read low 0.99 | locus YPL240C, strain hsp82, active compounds read low 0.997 | locus YPL256C, strain CLN2, active compounds read low 0.982 | locus YPR119W, strain clb2, active compounds read low 1.01 | locus YPR141C, strain kar3, active compounds read low 1.02 | locus YPR163C, strain tif3, active compounds read low 1.02 | locus YPR167C, strain met16, active compounds read low 1.02 | strain wtn01, active compounds read low 1.03
